Bioassay records (PubChem BioAssay)
A selection: hits, their analogues and other compounds. The true share with any hit is near 12%.
CHOP inh = inhibitors of CHOP promoter induction, primary screen, cell-based, unfolded protein response, luciferase reporter. inhibition, % at 10 µM. hit rate 3.8% among 220,000. CHO-K1 CHOP-promoter luciferase, tunicamycin-induced, 15-18 h;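 active = compounds that reduced the stress-induced luciferase reporter signal by more than about 70% of percent inhibition, limit read from the data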;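 note: 0% = tunicamycin plus vehicle and 100% = wells without tunicamycin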
Lmaj promast = Leishmania major promastigote growth inhibition, primary screen | Leishmania major promastigotes, resazurin fluorescence viability | inhibition, % at 10 µM | hit rate 9% among 200,000; in the data active = inhibition above about 50%;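 note: promastigotes grown with compound for 44 hours at 28 °C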
WT yeast gro inh = growth inhibition of WT strain, primary screen, mitochondrial fusion inhibitor project, WT and mutant strains, chemical genetic. hit rate 2.1% among 190,000. mitochondrial fusion phenotypic screen. inhibition, % at 10 µM; in the data active = inhibition above about 58%; tested in S. cerevisiae
Arbovirus inh = antivirals against arbovirus infection, primary screen, cell-based, full library, 10K replicate subset. arbovirus infection cell-based antiviral screen. inhibition, % at 10 µM. hit rate 0.37% among 200,000. AID 1251, 2008; in the data active = inhibition above about 30%
Active calls of the source: *; . = not tested or not shown.

SMILES	CHOP inh	Lmaj promast	WT yeast gro inh	Arbovirus inh
CC(C)CCCn1c(O)c(/C=C2/C=CC=N2)c(=O)[nH]c1=O	85*	4	20	-8
CCOP1(=S)Oc2cc3c(cc2C(C(=O)OC)(C(F)(F)F)O1)OCO3 (stereo not drawn)	82*	0	5	5
O=[N+]([O-])c1cc(F)c(N2CCCCC2)cc1Br	44	.	.	.
CC1=NN(c2ccccc2)C(=O)/C1=C/c1c(O)[nH]c(=S)[nH]c1=O	18	-8	76*	6
CCOC(=O)N(CC)c1ccc(C(O)(C(=O)OC)C(F)(F)F)cc1 (stereo not drawn)	56	91*	-5	10
C=CCC1(Nc2ccccc2)CC(C)N(C)CC1C (stereo not drawn)	22	.	.	.
COc1cc(C2SCC(=O)Nc3c2c(C)nn3-c2ccccc2)cc(OC)c1OC (stereo not drawn)	14	91*	-3	-2
CCCCCSc1cc(O)c(C(CNC)C(C)C)cc1OC (stereo not drawn)	43	100*	8	-35
CCCN1CCC[C@@H](c2cccc(O)c2)C1	-2	.	.	.
COc1ccc(NC2(C#N)CCCCC2)cc1	7	-1	-24	-2
O=c1[nH]sc2cc(F)ccc12	14	78*	73*	-25
NN=C(N)N	23	.	.	.
Cc1cc(O)c(CN2CCN(c3ccccc3)CC2)cc1C	82*	4	-7	1
COc1ccc(CCNC(=O)c2c(N)n(CCN3CCOCC3)c3nc4ccccc4nc23)cc1	76*	96*	8	-29
CC(=O)N1N=C2C3CCN(CC3)C2C1c1ccccc1 (stereo not drawn)	-5	5	-2	2
c1ccc2sc(C3(N4CCCCC4)CCCCC3)cc2c1	-2	.	.	.
Cc1cccc(CNCCc2ccccc2)n1	26	69*	4	9
Fc1ccccc1CNC1CN2CCC1CC2 (stereo not drawn)	15	-6	11	5
CNC(=S)NC1CC2CCCC(C1)N2CC(C)C (stereo not drawn)	-7	1	20	2
Cc1oc(-c2ccccc2Cl)nc1CN1C(=O)CN=C(c2ccccc2)c2ccccc21	34	34	71*	-14
CCC(=NCCCN1CCOCC1)c1c(O)n(Cc2ccccc2)c(=O)[nH]c1=O	14	2	-6	12
CN1C(=O)N(C)C(=O)C(CCc2ccncc2)(Cc2ccc3c(c2)OCO3)C1=O	-7	65*	-3	15
COCCCn1c(N)c(C(=O)Nc2ccccc2)c2nc3ccccc3nc21	-24	.	.	.
CCCCn1c(=O)c(C(=O)Nc2ccsc2C(=O)OC)c(O)c2ccccc21	20	53*	-9	-25
O=C(c1cc(C(=O)NCc2ccccc2)c(=O)n(Cc2ccccc2)c1)c1cc(Cl)ccc1O	11	98*	26	0
SMILES	CHOP inh	Lmaj promast	WT yeast gro inh	Arbovirus inh
CC1(C)CC(=O)C2=C(C1)NC(=O)C21C(C(=O)OC(C)(C)C)=C(N)Oc2ccc(Br)cc21 (stereo not drawn)	29	6	7	9
C=CCn1c(O)c(C=Nc2ccc(N(CC)CC)cc2)c(=O)[nH]c1=O	71*	0	-7	12
COc1ccc(CCNCc2ccncc2)cc1OC	-10	51*	19	2
CN(C(=O)Cc1ccc(Cl)c(Cl)c1)C(CN1CCCC1)c1cccc(OCC(=O)O)c1 (stereo not drawn)	-4	.	.	.
COc1ccc(C2CN(C)CC2C(=O)c2ccc(C)cc2)cc1Cl (stereo not drawn)	31	39	12	-6
CC(C)CCNC(=O)c1cc(C(=O)c2cc(Br)ccc2O)cn(CCC(C)C)c1=O	54	83*	-8	9
COc1ccc(-c2[nH]ncc2CNC(C)Cc2cccc(C)n2)cc1F (stereo not drawn)	21	1	8	8
CN1CCC2(CC1)CC(NC=O)c1ccccc1O2 (stereo not drawn)	2	0	-3	15
CN1CCC(N(C)c2nc(-c3ccc([N+](=O)[O-])cc3)nc3ccccc23)CC1	-4	100*	35	-42
Cc1ccc(NP(=O)(Nc2ccc(C)cc2)Oc2ccccc2)cc1	6	17	34	-22
CN1CCN(c2ncnc3c2cnn3C)CC1	-8	.	.	.
c1ccc(CC(NCc2ccco2)c2ccccc2)cc1 (stereo not drawn)	14	4	23	6
CCC(C)n1c(O)c(C=NCCN2CCOCC2)c(=O)[nH]c1=S (stereo not drawn)	13	.	.	.
NC(=O)Nc1ccc(C(=O)OCC(=O)Nc2ccc(Cl)cc2C(=O)c2ccccc2)cc1	76*	-3	5	-7
COc1ccc(N2CCN(C(CNC(=O)Oc3ccccc3)c3cccnc3)CC2)cc1 (stereo not drawn)	38	92*	2	12
CC1CN(C)C(C)(C)CC1(O)c1ccccc1 (stereo not drawn)	11	57*	-7	-8
COCCCn1c(N)c(C(=O)Nc2sc3c(c2C(=O)OC)CCCC3)c2nc3ccccc3nc21	-51	-5	43	0
CCOc1cccc(=NC2CCCCC2)c2c(C)n(C)c(C)c12	79*	.	.	.
CCOc1ccccc1N=C1SCCCN1C	33	19	1	3
CCOc1ccc(Br)c(C2(O)CC(C)N(C)CC2C)c1 (stereo not drawn)	20	83*	-7	-9
CC(=NCCCN1CCOCC1)c1c(O)n(Cc2ccccc2)c(=O)[nH]c1=O	29	90*	6	11
O=c1[nH]c(=S)n(C2CC2)c(O)c1/C=N/Nc1cccc2ccccc12	36	-1	7	1
CS(=O)(=O)Nc1ccc(Cc2noc(-c3ccc4[nH]cc(CCN)c4c3)n2)cc1	-7	.	-10	-2
Cc1ccsc1C(=O)C1CCCN(Cc2cccn2-c2ccccn2)C1 (stereo not drawn)	-14	61*	2	12
CCOC(C(=O)OCCCN(CC)CC)(c1ccccc1)c1ccccc1	10	100*	-9	-13
SMILES	CHOP inh	Lmaj promast	WT yeast gro inh	Arbovirus inh
Fc1ccc(C(OCCN2CCCC2)c2ccc(F)cc2)cc1	-10	90*	3	4
CC1(C)CN=C(Nc2ccc(F)c(F)c2)S1	82*	2	2	3
C=CCn1c(O)c(C(CC)=NCCN2CCN(C(=S)NC)CC2)c(=O)[nH]c1=O	5	.	.	.
CCCCOP(=O)(CN1CCOCC1)OCCCC	-16	-7	9	2
CCN1CCN(C(=O)Cc2c(C)n(C(=O)c3ccc(Cl)cc3)c3ccc(OC)cc23)CC1	15	98*	8	-25
COc1ccc2[nH]cc(CCN(C)C)c2c1	24	-2	-2	5
c1ccc(CCCN2CCN(CCOC(c3ccccc3)c3ccccc3)CC2)cc1	12	.	.	.
O=C1NC(=O)C2(Cc3ccccc3N3CCCC32)C(=O)N1c1cccc(Cl)c1 (stereo not drawn)	12	-5	5	-1
O=C(CSC1c2ccccc2-c2ccccc21)N/N=C/c1ccc(C(=O)O)cc1	5	-2	-5	-8
